From PubChem BioAssay AID1159580 (chemical genetic matrix, 2015)
Out of some 5,500 compounds screened, about 2,000 (36%) were called active. Roughly 18% stayed inconclusive and do not appear here. No stated cut-off is given here; in the data, active means normalized growth mostly below about 0.91 (no sharp cut-off); inconclusive means no clear call, values can overlap the other calls; inactive means mostly above about 0.92. Some of the results follow.

Test: chemical genetic growth profiling, strain panel (AID 1159580);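 further: tested at 20 µM; growth read once vehicle control cultures reached saturation at 30 °C; 1 = growth at the plate median or of vehicle wells; lower values mean less growth of the strain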
Conditions: S. cerevisiae deletion strains, growth OD

Measured: normalized growth

COC1C=CC23c4cc5c(cc4CN(CC2O)[C@@H]3C1)OCO5 (stereo partly specified)
inactive: locus YAL021C, strain ccr4, active compounds read low 0.974 | locus YAL026C, strain drs2, active compounds read low 0.956 | locus YAL030W, strain snc1, active compounds read low 0.989 | locus YBL061C, strain skt5, active compounds read low 0.967 | locus YBR009C, strain hhf1, active compounds read low 0.969 | locus YBR021W, strain FUR4, active compounds read low 1.01 | locus YBR023C, strain chs3, active compounds read low 0.966 | locus YBR171W, strain sec66, active compounds read low 0.962 | locus YBR229C, strain ROT2, active compounds read low 1.01 | locus YBR231C, strain swc5, active compounds read low 0.963 | locus YBR279W, strain paf1, active compounds read low 0.971 | locus YCL011C, strain gbp2, active compounds read low 0.956 | locus YCL016C, strain dcc1, active compounds read low 0.992 | locus YCL029C, strain bik1, active compounds read low 1 | locus YCL069W, strain vba3, active compounds read low 0.948 | locus YCR088W, strain abp1, active compounds read low 0.971 | locus YDL005C, strain med2, active compounds read low 0.944 | locus YDL035C, strain GPR1, active compounds read low 1.01 | locus YDL040C, strain nat1, active compounds read low 0.975 | locus YDL074C, strain BRE1, active compounds read low 1.05 | locus YDL101C, strain DUN1, active compounds read low 1.04 | locus YDL134C, strain PPH21, active compounds read low 1.03 | locus YDL185W, strain tfp1, active compounds read low 1 | locus YDL192W, strain arf1, active compounds read low 0.982 | locus YDR001C, strain nth1, active compounds read low 0.979 | locus YDR069C, strain doa4, active compounds read low 0.944 | locus YDR101C, strain arx1, active compounds read low 0.962 | locus YDR137W, strain rgp1, active compounds read low 0.933 | locus YDR159W, strain sac3, active compounds read low 0.964 | locus YDR162C, strain NBP2, active compounds read low 1.03 | locus YDR195W, strain ref2 0.962 | locus YDR297W, strain sur2, active compounds read low 0.977 | locus YDR318W, strain mcm21, active compounds read low 0.995 | locus YDR334W, strain swr1, active compounds read low 0.966 | locus YDR335W, strain msn5, active compounds read low 0.959 | locus YDR388W, active compounds read low 1 | locus YDR392W, strain spt3, active compounds read low 1.06 | locus YDR502C, strain sam2, active compounds read low 1.01 | locus YEL003W, strain gim4, active compounds read low 0.972 | locus YEL037C, strain rad23, active compounds read low 0.973 | locus YEL061C, strain CIN8 (second series), active compounds read low 0.945 | locus YER015W, strain faa2, active compounds read low 0.986 | locus YER016W, strain bim1, active compounds read low 0.971 | locus YER110C, active compounds read low 1 | locus YER111C, strain swi4, active compounds read low 0.961 | locus YER155C, strain BEM2 (second series), active compounds read low 0.978 | locus YER155C, strain BEM2, active compounds read low 0.997 | locus YER167W, strain BCK2, active compounds read low 0.992 | locus YFR010W, strain ubp6, active compounds read low 0.939 | locus YGL078C, strain dbp3, active compounds read low 1.03 | locus YGL086W, strain mad1, active compounds read low 0.999 | locus YGL167C, strain pmr1, active compounds read low 0.971 | locus YGL173C, strain kem1, active compounds read low 0.968 | locus YGL227W, strain vid30, active compounds read low 0.979 | locus YGL240W, strain doc1, active compounds read low 0.999 | locus YGL248W, strain PDE1, active compounds read low 1.04 | locus YGL253W, strain hxk2, active compounds read low 0.951 | locus YGR135W, strain pre9, active compounds read low 1.05 | locus YGR229C, strain SMI1, active compounds read low 1.06 | locus YGR252W, strain gcn5, active compounds read low 1.09 | locus YHR013C, strain ard1, active compounds read low 0.95 | locus YHR027C, strain rpn1, active compounds read low 0.977 | locus YHR079C, strain IRE1 (second series), active compounds read low 1.01 | locus YHR094C, strain hxt1, active compounds read low 0.992 | locus YHR129C, strain ARP1, active compounds read low 1.02 | locus YHR142W, strain chs7, active compounds read low 0.956 | locus YHR200W, strain rpn10, active compounds read low 1.01 | locus YIL066C, strain RNR3, active compounds read low 1.02 | locus YIL073C, strain SPO22, active compounds read low 0.964 | locus YIL125W, strain kgd1, active compounds read low 0.981 | locus YIR030C, strain dcg1, active compounds read low 1 | locus YJL092W, strain hpr5, active compounds read low 0.948 | locus YJL095W, strain BCK1 (second series), active compounds read low 0.965 | locus YJL095W, strain BCK1, active compounds read low 1.08 | locus YJL115W, strain asf1, active compounds read low 0.988 | locus YJL129C, strain trk1, active compounds read low 0.976 | locus YJL134W, strain LCB3, active compounds read low 1 | locus YJL154C, strain vps35, active compounds read low 0.968 | locus YJL164C, strain tpk1, active compounds read low 0.973 | locus YJL166W, strain qcr8, active compounds read low 0.965 | locus YJL168C, strain set2, active compounds read low 1.01 | locus YJL187C, strain SWE1 (second series), active compounds read low 1.04 | locus YJL187C, strain SWE1, active compounds read low 0.957 | locus YKL009W, strain mrt4, active compounds read low 1.02 | locus YKL068W, active compounds read low 1 | locus YKL085W, strain MDH1 (second series), active compounds read low 1.01 | locus YKL085W, strain MDH1, active compounds read low 1.01 | locus YKL160W, strain elf1, active compounds read low 0.995 | locus YKR001C, strain vps1, active compounds read low 0.978 | locus YKR026C, strain gcn3, active compounds read low 0.983 | locus YKR091W, strain srl3, active compounds read low 0.98 | locus YLL001W, strain dnm1, active compounds read low 0.973 | locus YLL026W, active compounds read low 1 | locus YLL041C, strain sdh2, active compounds read low 0.969 | locus YLR027C, strain aat2, active compounds read low 0.991 | locus YLR039C, strain RIC1, active compounds read low 1.06 | locus YLR058C, strain SHM2, active compounds read low 1.02 | locus YLR102C, strain apc9, active compounds read low 0.995 | locus YLR221C, strain rsa3, active compounds read low 0.956 | locus YLR258W, strain gsy2, active compounds read low 0.97 | locus YLR262C, strain YPT6 (second series), active compounds read low 0.917 | locus YLR262C, strain YPT6, active compounds read low 1.07 | locus YLR268W, strain sec22, active compounds read low 0.974 | locus YLR320W, strain mms22, active compounds read low 0.975 | locus YLR342W, strain FKS1, active compounds read low 0.99 | locus YLR357W, strain rsc2, active compounds read low 0.967 | locus YLR370C, strain arc18, active compounds read low 0.949 | locus YLR371W, strain rom2, active compounds read low 0.976 | locus YLR384C, strain iki3, active compounds read low 0.966 | locus YLR418C, strain cdc73, active compounds read low 1.04 | locus YML016C, strain PPZ1, active compounds read low 1.01 | locus YML032C, strain rad52, active compounds read low 0.98 | locus YML120C, strain ndi1, active compounds read low 1 | locus YML124C, strain tub3, active compounds read low 0.991 | locus YMR058W, strain fet3, active compounds read low 0.983 | locus YMR078C, strain ctf18, active compounds read low 1.01 | locus YMR125W, strain sto1, active compounds read low 0.922 | locus YMR129W, active compounds read low 0.991 | locus YMR205C, strain PFK2, active compounds read low 0.998 | locus YMR223W, strain ubp8, active compounds read low 0.998 | locus YMR231W, strain pep5, active compounds read low 0.974 | locus YMR263W, strain SAP30, active compounds read low 1.03 | locus YMR307W, strain GAS1, active compounds read low 1.06 | locus YNL067W, strain RPL9B, active compounds read low 1.04 | locus YNL071W, strain lat1, active compounds read low 0.97 | locus YNL153C, strain GIM3, active compounds read low 1.04 | locus YNL209W, strain ssb2, active compounds read low 0.981 | locus YNL233W, strain BNI4, active compounds read low 1.04 | locus YNL248C, strain rpa49, active compounds read low 0.949 | locus YNL250W, strain rad50, active compounds read low 1.03 | locus YNL271C, strain bni1, active compounds read low 0.988 | locus YNL298W, strain CLA4, active compounds read low 0.994 | locus YNL307C, strain MCK1, active compounds read low 1.01 | locus YNL322C, strain KRE1 (second series), active compounds read low 0.935 | locus YNR049C, strain mso1, active compounds read low 0.975 | locus YNR052C, strain pop2, active compounds read low 0.997 | locus YOL012C, strain htz1 0.915 | locus YOL147C, strain pex11, active compounds read low 1 | locus YOR001W, strain rrp6, active compounds read low 0.978 | locus YOR061W, strain CKA2, active compounds read low 0.996 | locus YOR069W, strain VPS5, active compounds read low 1.01 | locus YOR070C, strain gyp1, active compounds read low 0.999 | locus YOR080W, strain dia2, active compounds read low 0.976 | locus YOR106W, strain vam3, active compounds read low 0.992 | locus YOR136W, strain idh2, active compounds read low 1 | locus YOR144C, strain elg1, active compounds read low 0.995 | locus YOR184W, strain ser1, active compounds read low 0.967 | locus YOR265W, strain rbl2, active compounds read low 0.99 | locus YOR270C, strain vph1, active compounds read low 0.847 | locus YOR290C, strain snf2, active compounds read low 0.976 | locus YOR316C, strain cot1, active compounds read low 1 | locus YPL051W, strain arl3, active compounds read low 0.99 | locus YPL055C, strain LGE1, active compounds read low 1.03 | locus YPL078C, strain atp4, active compounds read low 0.986 | locus YPL106C, strain sse1, active compounds read low 0.982 | locus YPL240C, strain hsp82, active compounds read low 0.965 | locus YPR119W, strain clb2, active compounds read low 0.994 | locus YPR141C, strain kar3, active compounds read low 0.993 | locus YPR163C, strain tif3, active compounds read low 1 | locus YPR167C, strain met16, active compounds read low 1 | strain wtn01, active compounds read low 1
